From PubChem BioAssay (NCATS)
The source made the active and inactive calls. Calls come from the whole dose curve; as a rule, active = well fitted curve in the direction sought with a large enough effect; inconclusive = small, poorly fitted or top-dose-only effect, or another doubt; inactive = no such curve, though single readings can be large or run the other way.

Biological target: Hexokinase-4 (Homo sapiens) + Glucokinase regulatory protein (Homo sapiens) (UniProt P35557+Q14397)
Assay: qHTS assay for inhibitors of recombinant human GCK-GKRP interaction: HTRF assay (AID 743207)
Details: recombinant GCK-GKRP HTRF binding, 60 min, with sorbitol-6-phosphate; series mostly up to 57.5 µM
Text: Glucokinase (GCK) is a glucose sensor in hepatocytes and pancreatic beta-cells. Hepatic GCK is regulated by glucokinase regulatory protein (GKRP), which is predominantly localized to the liver. GKRP binds to GCK inhibiting its activity in the fasting state while in the presence of glucose the GKRP is displaced. There is an additional layer of regulation by fructose 1-phosphate and fructose 6-phosphate, which inhibit and enhance the GCK-GKRP interaction, respectively. GCK plays a role in glucose homeostasis and there is an interest in the development of strategies to activate GCK to lower blood glucose levels in type 2 diabetes. To date the majority of effort has focused on direct activation of GCK and the assays developed herein look to activate GCK by inhibiting its binding to GKRP. A compound that inhibits the interaction of GCK with GKRP could be important for the treatment of diabetes and can also be used as a tool compound to further elucidate GCK-GKRP biology. To that end, we have developed an HTS biochemical assay using HTRF technology for to interrogate the GCK-GKRP interaction. This assay was screened against a small compound library to look for modulators of activity.
3 uL of 5 nM GST-GCK and 5 nM FLAG-GKRP proteins with 2 uM S6P (columns 1-2, 4-48; Millipore, Billerica, MA) are dispensed into Greiner, white solid-bottom 1536-well assay plates; columns 3 receive buffer without GCK as a control for maximum inhibition. Buffer contains 2 mM MgCl2, 25 mM KCl, 25 mM Hepes, 1 mM DTT, 0.1% Tween 20 and 0.025% BSA and the pH was adjusted to 7.1. Compounds (23 nL) are then transferred via Kalypsys pin tool equipped with 1536-pin array (10 nL slotted pins, V&P Scientific, San Diego, CA). The library compounds are in columns 5-48 and columns 1-4 serve as controls with DMSO in columns 1 and 3 and 26 mM 1:1.5 fold serial of gluckokinase activator (GKA-EMD) in column 2 and 26 mM of the glucokinase activator (GKA-EMD) in column 4. Following addition of compound, 1 uL of detection antibodies (anti-Flag XL 665 and anti-GST K in reconstitution buffer from Cisbio, Bedford, MA; 0.7 ng/well and 0.0945 ng/well, respectively) is added, and the mixture is allowed to equilibrate for 60 minutes at room temperature. Data are normalized to DMSO-treated control columns with (maximum signal) and without (minimum signal) enzyme. Plates were read on an Envision plate reader (PerkinElmer, Shelton, CT, USA) with excitation at 320 nm and dual-wavelength detection at the Fret donor wavelength (615 nm) and the FRET acceptor wavelength (665 nm).

Sequence of Hexokinase-4 (Homo sapiens) + Glucokinase regulatory protein (Homo sapiens) (P35557 whole entry, looked up): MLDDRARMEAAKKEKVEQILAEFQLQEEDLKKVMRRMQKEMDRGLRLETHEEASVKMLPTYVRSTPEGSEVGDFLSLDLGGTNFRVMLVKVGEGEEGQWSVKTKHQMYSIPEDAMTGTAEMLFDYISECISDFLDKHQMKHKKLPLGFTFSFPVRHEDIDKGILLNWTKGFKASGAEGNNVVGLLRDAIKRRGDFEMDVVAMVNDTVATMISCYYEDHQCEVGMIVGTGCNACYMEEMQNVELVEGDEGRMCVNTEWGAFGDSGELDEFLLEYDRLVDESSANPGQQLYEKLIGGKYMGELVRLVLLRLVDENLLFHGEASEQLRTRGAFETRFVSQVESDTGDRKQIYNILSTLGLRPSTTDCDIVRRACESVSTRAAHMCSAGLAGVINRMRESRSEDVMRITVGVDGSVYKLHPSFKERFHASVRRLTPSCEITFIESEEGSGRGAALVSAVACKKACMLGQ
Sequence of Hexokinase-4 (Homo sapiens) + Glucokinase regulatory protein (Homo sapiens) (Q14397 whole entry, looked up): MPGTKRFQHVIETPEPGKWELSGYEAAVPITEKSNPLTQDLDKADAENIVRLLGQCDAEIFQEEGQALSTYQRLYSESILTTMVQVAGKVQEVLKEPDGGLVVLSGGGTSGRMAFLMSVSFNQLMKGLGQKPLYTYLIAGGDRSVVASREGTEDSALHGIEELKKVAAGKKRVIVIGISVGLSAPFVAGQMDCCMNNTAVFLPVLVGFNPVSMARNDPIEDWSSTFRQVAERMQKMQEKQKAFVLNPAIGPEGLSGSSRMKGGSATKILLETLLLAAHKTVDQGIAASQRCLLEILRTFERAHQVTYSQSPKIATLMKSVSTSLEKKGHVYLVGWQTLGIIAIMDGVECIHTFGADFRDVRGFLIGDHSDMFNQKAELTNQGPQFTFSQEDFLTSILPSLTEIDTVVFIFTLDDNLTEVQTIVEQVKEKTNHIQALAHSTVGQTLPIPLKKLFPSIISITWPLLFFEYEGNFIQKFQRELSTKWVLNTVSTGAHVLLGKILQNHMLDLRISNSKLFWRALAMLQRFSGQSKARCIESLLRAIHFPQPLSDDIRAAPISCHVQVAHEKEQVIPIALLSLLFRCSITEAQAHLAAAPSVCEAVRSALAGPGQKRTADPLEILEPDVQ

| SMILES | outcome |
| --- | --- |
| Cc1ccccc1C(OCCN(C)C)c1ccccc1 (stereo not given) | inactive |
| NC(=O)c1cnccn1 | inactive |
| OC(CN1CCC(Cc2ccc(F)cc2)CC1)c1ccc(Cl)cc1 (stereo not given) | inactive |
| CCOC(=O)C1=C[C@]2(CC)CCCN3CCc4c(n1c1ccccc41)[C@@H]32 | inactive |
| Cc1[nH]c(=O)c(C#N)cc1-c1ccc2nccn2c1 | inactive |
| O=C(O)COCCN1CCN(C(c2ccccc2)c2ccc(Cl)cc2)CC1 (stereo not given) | inactive |
| CC(C)(Sc1ccc(CCN(CCCCC2CCCCC2)C(=O)NC2CCCCC2)cc1)C(=O)O | inactive |
| NCCCC(N)(C(=O)O)C(F)F (stereo not given) | inactive |
| Cc1[nH]c(=O)c(C#N)cc1-c1ccncc1 | inactive |
| Nc1nc2ccc(OC(F)(F)F)cc2s1 | inactive |
| CC(C)NCC(O)COc1ccc(COCCOC(C)C)cc1 (stereo not given) | inactive |
| Nc1nc2c(ncn2COCCO)c(=O)[nH]1 | inactive |
| NCCc1ccc(O)c(O)c1 | inactive |
| N[C@@H]1CONC1=O | inactive |
| O=C(Nc1nc2ccccc2n1CCN1CCOCC1)c1cccc([N+](=O)[O-])c1 | inactive |
| Cc1cccc(-c2[nH]c(C(C)(C)C)nc2-c2ccc3nccnc3c2)n1 | inactive |
| O=NN(CCCl)C(=O)NCCCl | inactive |
| Cc1cn[nH]c1 | inactive |
| NNCCc1ccccc1 | inactive |
| Nc1ccc(S(=O)(=O)Nc2ccnn2-c2ccccc2)cc1 | inactive |

| SMILES | outcome |
| --- | --- |
| CCCCNc1cc(C(=O)O)cc(S(N)(=O)=O)c1Oc1ccccc1 | inactive |
| O=c1n(CCCN2CCN(c3cccc(Cl)c3)CC2)nc2ccccn12 | inactive |
| NC(N)=NC(=O)c1nc(Cl)c(N)nc1N | inactive |
| C1COC(NC(C2CC2)C2CC2)=N1 | inactive |
| CNC[C@H](O)c1cccc(O)c1 | inactive |
| Cc1ccc(N(CC2=NCCN2)c2cccc(O)c2)cc1 | inactive |
| Cc1oncc1C(=O)Nc1ccc(C(F)(F)F)cc1 | inactive |
| C[C@]12CCC(=O)C=C1CC[C@@H]1[C@@H]2[C@@H](O)C[C@@]2(C)[C@H]1CC[C@]2(O)C(=O)CO | inactive |
| CCC(C)N(C)C(=O)c1cc2ccccc2c(-c2ccccc2Cl)n1 (stereo not given) | inactive |
| CC(C[N+](C)(C)C)OC(N)=O (stereo not given) | inactive |
| CC(C)C[C@H](NC(=O)[C@@H](O)[C@H](N)Cc1ccccc1)C(=O)O | inactive |
| CN1CCN(CCCN2c3ccccc3Sc3ccc(C(F)(F)F)cc32)CC1 | inactive |
| CC(=O)Oc1ccccc1C(=O)O | inactive |
| CCn1cc(C(=O)O)c(=O)c2cc(F)c(N3CCNC(C)C3)c(F)c21 (stereo not given) | inactive |
| CCN(CC)CCCC(C)Nc1ccnc2cc(Cl)ccc12 (stereo not given) | inactive |
| NS(=O)(=O)c1cc2c(cc1Cl)NC=NS2(=O)=O | inactive |
| O=C1CCC(N2C(=O)c3ccccc3C2=O)C(=O)N1 (stereo not given) | inactive |
| OC(CCN1CCCCC1)(c1ccccc1)C1CC2C=CC1C2 (stereo not given) | inactive |
| N=c1nc(N2CCCCC2)cc(N)n1O | inactive |
| O=C1CCc2cc(OCCCCc3nnnn3C3CCCCC3)ccc2N1 | inactive |
